# Test results reported in PubChem BioAssay (NCATS).
# Several values for one entry are separate records, joined by “and”; a condition that tells them apart may be missing. Equal entries are not always repeated. Records with an inconclusive call do not appear. Activity calls are given as the source filed them. Calls come from the whole dose curve; as a rule, active = well fitted inhibition curve with a large enough effect; inconclusive = small, poorly fitted or top-dose-only effect; inactive = flat fitted curve, though single readings scatter.
# Test system: TAB165
# Assay: qHTS profiling for inhibitors of Plasmodium falciparum proliferation (AID 504749); note: potency is the fitted concentration of half-maximal effect;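 for activity, negative = inhibition: 0% = DMSO vehicle and full inhibition = artemisinin control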
# Settings: P. falciparum in erythrocytes, SYBR Green DNA, 72 h; series mostly up to 28.7 µM; activity, negative = inhibition: at the top concentration
# Summary of the method: (§1)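 Parasite proliferation within erythrocytes, 72 h exposure. Endpoint: SYBR Green I fluorescence after overnight lysis at room temperature. Controls: 0.29 uM artemisinin, DMSO.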
# Note: nearly all actives have a fitted effect of over 60% in size.
SMILES,"activity, negative = inhibition",Potency
OC(c1ccccc1)(c1ccccc1)C1CCNCC1,2.47% [at 12.8 µM] (inactive),–
C=CCOC(Cn1ccnc1)c1ccc(Cl)cc1Cl (stereo not drawn),–,3.16 µM (active)
C[C@H]1C(=O)O[C@@H]2CCN3CC=C(COC(=O)[C@](C)(O)[C@]1(C)O)[C@H]23,0.446% (inactive),–
CCOC(=O)NC(O)C(Cl)(Cl)Cl (stereo not drawn),15.7% (inactive),–
CNC(=O)NC(O)C(Cl)(Cl)Cl (stereo not drawn),-2.24% (inactive),–
O=C(CCCN1CCC(n2c(=O)[nH]c3ccccc32)CC1)c1ccc(F)cc1,–,1 µM (active)
Oc1c(Br)cc(Br)cc1Br,4.78% (inactive),–
CC(C)C(Br)C(=O)NC(N)=O (stereo not drawn),4.59% (inactive),–
O=c1n(Cl)c(=O)n(Cl)c(=O)n1Cl,1.11% (inactive),–
C[C@]12C=CC(=O)C=C1CC[C@@H]1[C@@H]2CC[C@@]2(C)[C@H]1CC[C@]2(C)O,-1.03% (inactive),–
ClC1=C(Cl)C2(Cl)C(CBr)CC1(Cl)C2(Cl)Cl (stereo not drawn),-3.68% (inactive),–
CCN(CC)C(C)C(=O)c1ccccc1 (stereo not drawn),2.5% (inactive),–
C[C@]12CC[C@H]3[C@@H](CC=C4C[C@@H](O)CC[C@@]43C)[C@@H]1CC[C@@H]2O,11.7% (inactive),–
CC(C)(C)OC(=O)c1ncn2c1[C@@H]1CCCN1C(=O)c1c(Br)cccc1-2,0.317% (inactive),–
COc1ccc(C(=O)N2CCCC2=O)cc1,1.77% (inactive),–
CCC1(CC)C(=O)NC(=O)NC1=O,1.48% (inactive),–

# Test system: W2
# Assay: as above
# Settings: P. falciparum in erythrocytes, SYBR Green DNA, 72 h; series mostly up to 28.7 µM; activity, negative = inhibition: at the top concentration
# Summary of the method: as §1
SMILES,"activity, negative = inhibition",Potency
OC(c1ccccc1)(c1ccccc1)C1CCNCC1,-19% [at 12.8 µM] (inactive),–
C=CCOC(Cn1ccnc1)c1ccc(Cl)cc1Cl (stereo not drawn),–,4.26 µM (active)
C[C@H]1C(=O)O[C@@H]2CCN3CC=C(COC(=O)[C@](C)(O)[C@]1(C)O)[C@H]23,1.52% (inactive),–
Nc1ccc(N)cc1,–,3.79 µM (active)
CCOC(=O)NC(O)C(Cl)(Cl)Cl (stereo not drawn),1.93% (inactive),–
CN1CCc2cc(Cl)c(O)cc2[C@H]2c3ccccc3CC[C@@H]21,–,4.78 µM (active)
CCN(CC)CCOC(=O)C(C)(c1ccccc1)c1ccccc1,–,1.35 µM (active)
CNC(=O)NC(O)C(Cl)(Cl)Cl (stereo not drawn),-2.29% (inactive),–
O=C(CCCN1CCC(n2c(=O)[nH]c3ccccc32)CC1)c1ccc(F)cc1,–,0.642 µM (active)
Oc1c(Br)cc(Br)cc1Br,-6.1% (inactive),–
CC(C)C(Br)C(=O)NC(N)=O (stereo not drawn),6.41% (inactive),–
O=c1n(Cl)c(=O)n(Cl)c(=O)n1Cl,10.6% (inactive),–
C[C@]12C=CC(=O)C=C1CC[C@@H]1[C@@H]2CC[C@@]2(C)[C@H]1CC[C@]2(C)O,11.7% (inactive),–
CCN(CC)C(C)C(=O)c1ccccc1 (stereo not drawn),1.21% (inactive),–
C[C@]12CC[C@H]3[C@@H](CC=C4C[C@@H](O)CC[C@@]43C)[C@@H]1CC[C@@H]2O,-9.74% (inactive),–
COc1ccc(C(=O)N2CCCC2=O)cc1,4.46% (inactive),–

# Test system: CRL-7250
# Assay: Cytotoxic Profiling of Annotated Libraries Using Quantitative High-Throughput Screening (AID 1296008); for max response: % is set by controls: 0 for no effect and ±100 for the full control effect
# Settings: Five cell lines viability, CellTiter-Glo ATP luminescence, 48-72 h; max response: hits give low values
# Summary of the method: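 Compounds were pin-transferred onto cells and incubated 48 or 72 hr at 37 degree Celsius, 95% humidity. CellTiter-Glo was added, plates sat 10 min at room temperature, then ATP-coupled luminescence was imaged as the viability read-out.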
SMILES,outcome,max response
C[C@H]1CNCCc2ccc(Cl)cc21,inactive,–
CC[C@H]1C[C@@H]2C[C@H]3c4[nH]c5ccc(OC)cc5c4CCN(C2)[C@@H]13,–,1.28% (inactive)
CCCN(CCC)CCc1c[nH]c2ccccc12,–,-1.07% (inactive)
OC(c1ccccc1)(c1ccccc1)C1CCNCC1,–,4.48% (inactive)
C=CCOC(Cn1ccnc1)c1ccc(Cl)cc1Cl (stereo not drawn),–,-16.8% (inactive)
C[C@H]1C(=O)O[C@@H]2CCN3CC=C(COC(=O)[C@](C)(O)[C@]1(C)O)[C@H]23,–,-23.7% (inactive)
Nc1ccc(N)cc1,–,-4.93% (inactive)
CCOC(=O)NC(O)C(Cl)(Cl)Cl (stereo not drawn),–,0.547% (inactive)
CN1CCc2cc(Cl)c(O)cc2[C@H]2c3ccccc3CC[C@@H]21,–,-3.76% (inactive)
CCN(CC)CCOC(=O)C(C)(c1ccccc1)c1ccccc1,–,-0.0825% (inactive)
Cc1cccc(Cc2cnc[nH]2)c1C,–,-4.56% (inactive)
CCCCC1C(=O)NC(=O)N(C2CCCCC2)C1=O (stereo not drawn),–,-13.7% (inactive)
COc1cc(C[C@@H](C)N)c(OC)cc1Br,–,2.12% (inactive)
CC(C)=C[C@@H]1[C@@H](C(=O)OCc2coc(Cc3ccccc3)c2)C1(C)C,–,2.34% (inactive)
CNC(=O)NC(O)C(Cl)(Cl)Cl (stereo not drawn),–,2.85% (inactive)
COP(=S)(OC)Oc1ccc(S(N)(=O)=O)cc1,inactive,–
O=C(CCCN1CCC(n2c(=O)[nH]c3ccccc32)CC1)c1ccc(F)cc1,–,-0.196% (inactive)
Oc1c(Br)cc(Br)cc1Br,–,-10.6% (inactive)

SMILES,outcome,max response
CC(C)C(Br)C(=O)NC(N)=O (stereo not drawn),inactive,–
O=c1n(Cl)c(=O)n(Cl)c(=O)n1Cl,inactive,–
C[C@]12C=CC(=O)C=C1CC[C@@H]1[C@@H]2CC[C@@]2(C)[C@H]1CC[C@]2(C)O,–,-25.8% (inactive)
CC(C)=CCN1CC[C@@]2(C)c3cc(O)ccc3C[C@@H]1[C@@H]2C,–,-10.3% (inactive)
ClC1=C(Cl)C2(Cl)C(CBr)CC1(Cl)C2(Cl)Cl (stereo not drawn),–,-0.0053% (inactive)
CCN(CC)C(C)C(=O)c1ccccc1 (stereo not drawn),–,-0.537% (inactive)
C[C@]12CC[C@H]3[C@@H](CC=C4C[C@@H](O)CC[C@@]43C)[C@@H]1CC[C@@H]2O,–,-19.9% (inactive)
CCN(CC)Cc1nccn1-c1ccc([N+](=O)[O-])cc1C(=O)c1ccccc1Cl,–,-12.2% (inactive)
CCc1cc(OC)c(C[C@H](C)N)cc1OC,–,-4.69% (inactive)
O=C(NC(=O)c1c(F)cccc1F)Nc1cc(Cl)c(OC(F)(F)C(F)C(F)(F)F)cc1Cl (stereo not drawn),inactive,–
COc1ccc(OC)c(CC(C)N)c1 (stereo not drawn),–,-3.68% (inactive)
CCOC(=O)NC(C)(C)Cc1ccc(Cl)cc1,–,-4.28% (inactive)
C[C@@H]1CC[C@H]2[C@@H](C)C(=O)O[C@@H]3O[C@@]4(C)CC[C@@H]1[C@]32OO4,–,-4.21% (inactive)
CC(C)(C)OC(=O)c1ncn2c1[C@@H]1CCCN1C(=O)c1c(Br)cccc1-2,inactive,–
COc1ccc(C(=O)N2CCCC2=O)cc1,–,-4.75% (inactive) and 1.19% (inactive)
CC[C@H]1C[C@H]2[C@@H]3CCC4=CC(=O)CC[C@@H]4[C@H]3CC[C@]2(C)[C@H]1O,–,-11.6% (inactive)
CCC1(CC)C(=O)NC(=O)NC1=O,–,-2.88% (inactive)
CN(C)CCc1c[nH]c2cccc(O)c12,inactive,–
